{"source": "PubChem BioAssay (NCATS)", "note": "Values joined by “and” are separate entries in the source; they are usually repeats but may differ in a detail not shown here. Identical values can stand only once. Inconclusive results are not listed. Where a call stands in place of a potency, no number is given. The source holds several records for some structures; these can differ, active in one and inactive in another. Active and inactive are the calls of the source. Calls come from the whole dose curve; as a rule, active = well fitted inhibition curve with a large enough effect; inconclusive = small, poorly fitted or top-dose-only effect; inactive = flat fitted curve, though single readings scatter. Peptide text beside a SMILES is read from it. Potency is the fitted concentration of half-maximal effect."}
{"test_system": "MKL-2", "assay": "qHTS assay to identify novel small-molecules to repurpose for Merkel cell carcinoma treatment (AID 1296009); note: nearly all actives have a fitted effect of over 60% in size", "settings": "MCC and control cell lines, CellTiter-Glo viability, 72 h; series mostly up to 46 µM; activity change, negative = cytotoxicity: at the top concentration", "in_short": "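Viability readout: ATP luminescence (CellTiter-Glo) after 72 hr drug exposure at 37 degree celsius. Dose-response format was 8 points for NPC and 11 points for MIPE; data normalized to in-plate controls.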"}
{"smiles": "Cc1cc2cc3c(C)cc(=O)oc3c(C)c2o1", "activity change, negative = cytotoxicity": "3.51% (inactive)"}
{"smiles": "COc1ccc2cc([C@H](C)C(=O)O)ccc2c1", "Potency": "inactive"}
{"smiles": "Cc1ccc(C)c(OCCCC(C)(C)C(=O)O)c1", "activity change, negative = cytotoxicity": "-1.94% (inactive)"}
{"smiles": "CCC[C@@H]1C[C@@H](C(=O)N[C@@H]([C@H]2O[C@H](SC)[C@H](O)[C@@H](O)[C@H]2O)[C@@H](C)O)N(C)C1", "Potency": "inactive"}
{"smiles": "Clc1ccc(C(Cn2ccnc2)OCc2ccc(Sc3ccccc3)cc2)c(Cl)c1", "note": "(stereo not drawn)", "Potency": "inactive"}
{"smiles": "CS(=O)(=O)OCCCCOS(C)(=O)=O", "activity change, negative = cytotoxicity": "-10.8% (inactive)"}
{"smiles": "CC(=O)NC[C@H]1CN(c2ccc(N3CCOCC3)c(F)c2)C(=O)O1", "activity change, negative = cytotoxicity": "0.722% (inactive)"}
{"smiles": "CC1=C(C)C(=O)C(C(CCCCCC(=O)O)c2ccccc2)=C(C)C1=O", "note": "(stereo not drawn)", "Potency": "23.7 µM (active) and inactive"}
{"smiles": "COc1cc2nc(N3CCN(C(=O)C4CCCO4)CC3)nc(N)c2cc1OC", "note": "(stereo not drawn)", "Potency": "inactive"}
{"smiles": "CCC1=C(C)CN(C(=O)NCCc2ccc(S(=O)(=O)NC(=O)NC3CCC(C)CC3)cc2)C1=O", "note": "(stereo not drawn)", "Potency": "inactive"}
{"smiles": "Clc1ccc(C(Cn2ccnc2)OCc2c(Cl)cccc2Cl)c(Cl)c1", "note": "(stereo not drawn)", "activity change, negative = cytotoxicity": "-1.42% (inactive)"}
{"smiles": "O=C(O)CCNC(=O)c1ccc(N=Nc2ccc(O)c(C(=O)O)c2)cc1", "Potency": "inactive"}
{"smiles": "Cc1nc(-c2ccc(OCC(C)C)c(C#N)c2)sc1C(=O)O", "Potency": "inactive"}
{"smiles": "Cc1c(C(=O)NN2CCCCC2)nn(-c2ccc(Cl)cc2Cl)c1-c1ccc(Cl)cc1", "activity change, negative = cytotoxicity": "-27% (inactive)"}
{"smiles": "Cn1c(NCCN(CCO)CCCc2ccc([N+](=O)[O-])cc2)cc(=O)n(C)c1=O", "Potency": "inactive"}
{"smiles": "CCN(CCO)CCCC(C)Nc1ccnc2cc(Cl)ccc12", "note": "(stereo not drawn)", "Potency": "inactive"}
{"smiles": "CN(C)C(=O)COC(=O)Cc1ccc(OC(=O)c2ccc(N=C(N)N)cc2)cc1", "Potency": "inactive"}
{"smiles": "CC(=O)Nc1ccc(O)cc1", "activity change, negative = cytotoxicity": "-0.986% (inactive)"}
{"smiles": "COC(=O)[C@H](Cc1ccccc1)NC(=O)[C@@H](N)CC(=O)O", "note": "(H-Asp-Phe-OMe)", "Potency": "inactive"}
{"smiles": "COC(=O)C1=C(C)NC(C)=C(C(=O)OCCCN2CCC(c3ccccc3)(c3ccccc3)CC2)C1c1cccc([N+](=O)[O-])c1", "note": "(stereo not drawn)", "Potency": "inactive and 11.9 µM (active)"}
{"smiles": "O=C(NCC1CCCCN1)c1cc(OCC(F)(F)F)ccc1OCC(F)(F)F", "note": "(stereo not drawn)", "activity change, negative = cytotoxicity": "-32.4% (inactive)"}
{"smiles": "O=C(NC(Cc1cc(=O)[nH]c2ccccc12)C(=O)O)c1ccc(Cl)cc1", "note": "(stereo not drawn)", "Potency": "inactive"}
{"smiles": "CCN(CC)C(=S)SSC(=S)N(CC)CC", "Potency": "1.32 µM (active) and 44.2 nM (active) and 531 nM (active)"}
{"smiles": "CN(c1nccc(=O)[nH]1)C1CCN(c2nc3ccccc3n2Cc2ccc(F)cc2)CC1", "Potency": "inactive"}
{"smiles": "Cc1cc2c(s1)Nc1ccccc1N=C2N1CCN(C)CC1", "activity change, negative = cytotoxicity": "-3.55% (inactive)"}
{"smiles": "CC1=C(C(=O)O)N2C(=O)[C@@H](NC(=O)[C@H](N)C3=CCC=CC3)[C@H]2SC1", "Potency": "inactive"}
{"smiles": "Cc1cc(=O)oc2cc(O)ccc12", "Potency": "inactive"}
{"smiles": "CN(C)c1ccc(O)c2c1C[C@H]1C[C@H]3[C@H](N(C)C)C(=O)C(C(N)=O)=C(O)[C@@]3(O)C(=O)C1=C2O", "Potency": "inactive"}
{"smiles": "Cc1cccc(CN2CCN(C(c3ccccc3)c3ccc(Cl)cc3)CC2)c1", "note": "(stereo not drawn)", "activity change, negative = cytotoxicity": "1.01% (inactive)"}
{"smiles": "Cc1ncc([N+](=O)[O-])n1CC(C)O", "note": "(stereo not drawn)", "Potency": "inactive"}
{"smiles": "CNC[C@H](O)c1ccc(O)c(O)c1", "Potency": "inactive"}
{"smiles": "Clc1ccc(C(Cn2ccnc2)OCc2ccsc2Cl)c(Cl)c1", "note": "(stereo not drawn)", "Potency": "inactive"}
{"smiles": "COC(=O)N[C@H](C(=O)N[C@@H](Cc1ccccc1)[C@@H](O)CN(Cc1ccc(-c2ccccn2)cc1)NC(=O)[C@@H](NC(=O)OC)C(C)(C)C)C(C)(C)C", "Potency": "inactive"}
